According to the supplement of paper PMC12067093, “Discovery and optimisation of a covalent ligand for TRIM25 and its application to targeted protein ubiquitination” (Chemical Science, 2025):
About 21,000 targets were measured; listed, in parts, are those with the largest changes and a random draw of the rest.

Compound: CC1Cc2ccccc2N1C(=O)C1CCCN(C1)C(=O)CCl (mixture of isomers) [TRIM25 ligand 11 (diastereomer mixture)]
Experiment: probe-labelled cysteine peptide fold change vs DMSO (competition) (log2 fold change); higher = less target engagement (more negative = stronger competition)
Details: THP-1, incubation time: 4 h
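Note: competitive chemoproteomic profiling in live THP-1 cells with an iodoacetamide desthiobiotin (IA-DTB) probe, comparing probe-labelled peptide intensities in compound-treated cells against DMSO-treated controls.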

ANXA11_P50995_384_FNAVLCSR (UniProt P50995)
Sequence of UniProt P50995 (P50995 whole entry, looked up): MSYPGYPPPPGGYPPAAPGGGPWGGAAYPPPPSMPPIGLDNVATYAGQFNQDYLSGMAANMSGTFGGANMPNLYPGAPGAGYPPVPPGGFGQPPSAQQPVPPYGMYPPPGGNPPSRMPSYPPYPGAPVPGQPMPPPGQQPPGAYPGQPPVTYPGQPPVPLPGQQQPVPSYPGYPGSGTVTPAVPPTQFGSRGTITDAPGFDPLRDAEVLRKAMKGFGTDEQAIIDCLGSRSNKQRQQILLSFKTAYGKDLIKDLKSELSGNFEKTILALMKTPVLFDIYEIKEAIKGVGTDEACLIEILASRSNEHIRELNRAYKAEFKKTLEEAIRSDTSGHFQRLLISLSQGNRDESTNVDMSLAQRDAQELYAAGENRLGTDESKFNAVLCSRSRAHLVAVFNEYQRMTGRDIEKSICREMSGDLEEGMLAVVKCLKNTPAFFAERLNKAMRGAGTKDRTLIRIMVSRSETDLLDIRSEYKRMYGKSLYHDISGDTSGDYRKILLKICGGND
probe-labelled cysteine peptide fold change (10 µM): -0.0174
probe-labelled cysteine peptide fold change (50 µM): -0.0325

ARPC1B_O15143_26_TQIAICPNNHEVHIYEK (UniProt O15143)
probe-labelled cysteine peptide fold change (10 µM): 0.062
probe-labelled cysteine peptide fold change (50 µM): 0.00851

ANKRD50_Q9ULJ7_113_QALAFHFCK (UniProt Q9ULJ7)
probe-labelled cysteine peptide fold change (10 µM): 0.472
probe-labelled cysteine peptide fold change (50 µM): 0.778

ATIC_P31939_101_VVACNLYPFVK (UniProt P31939)
Sequence of UniProt P31939 (P31939 whole entry, looked up): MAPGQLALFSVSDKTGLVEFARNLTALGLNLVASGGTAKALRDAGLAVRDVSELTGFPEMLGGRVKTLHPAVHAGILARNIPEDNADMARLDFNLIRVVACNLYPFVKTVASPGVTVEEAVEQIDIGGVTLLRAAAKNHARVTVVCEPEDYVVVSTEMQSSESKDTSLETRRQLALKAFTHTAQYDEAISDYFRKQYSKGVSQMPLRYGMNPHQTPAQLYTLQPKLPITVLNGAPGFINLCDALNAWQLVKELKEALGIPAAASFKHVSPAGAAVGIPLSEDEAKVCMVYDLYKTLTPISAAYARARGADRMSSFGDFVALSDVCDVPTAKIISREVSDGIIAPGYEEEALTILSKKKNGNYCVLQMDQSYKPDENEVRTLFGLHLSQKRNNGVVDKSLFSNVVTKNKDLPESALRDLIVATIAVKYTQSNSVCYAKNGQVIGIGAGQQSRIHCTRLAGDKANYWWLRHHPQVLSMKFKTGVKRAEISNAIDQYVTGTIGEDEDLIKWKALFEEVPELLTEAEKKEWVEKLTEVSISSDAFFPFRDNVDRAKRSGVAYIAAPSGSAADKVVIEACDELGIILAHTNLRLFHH
probe-labelled cysteine peptide fold change (10 µM): -0.0132
probe-labelled cysteine peptide fold change (50 µM): 0.0726

AHRR_A9YTQ3_485_DVGEDQVHPPLCHFPQR (UniProt A9YTQ3)
Sequence of UniProt A9YTQ3 (A9YTQ3 whole entry, looked up): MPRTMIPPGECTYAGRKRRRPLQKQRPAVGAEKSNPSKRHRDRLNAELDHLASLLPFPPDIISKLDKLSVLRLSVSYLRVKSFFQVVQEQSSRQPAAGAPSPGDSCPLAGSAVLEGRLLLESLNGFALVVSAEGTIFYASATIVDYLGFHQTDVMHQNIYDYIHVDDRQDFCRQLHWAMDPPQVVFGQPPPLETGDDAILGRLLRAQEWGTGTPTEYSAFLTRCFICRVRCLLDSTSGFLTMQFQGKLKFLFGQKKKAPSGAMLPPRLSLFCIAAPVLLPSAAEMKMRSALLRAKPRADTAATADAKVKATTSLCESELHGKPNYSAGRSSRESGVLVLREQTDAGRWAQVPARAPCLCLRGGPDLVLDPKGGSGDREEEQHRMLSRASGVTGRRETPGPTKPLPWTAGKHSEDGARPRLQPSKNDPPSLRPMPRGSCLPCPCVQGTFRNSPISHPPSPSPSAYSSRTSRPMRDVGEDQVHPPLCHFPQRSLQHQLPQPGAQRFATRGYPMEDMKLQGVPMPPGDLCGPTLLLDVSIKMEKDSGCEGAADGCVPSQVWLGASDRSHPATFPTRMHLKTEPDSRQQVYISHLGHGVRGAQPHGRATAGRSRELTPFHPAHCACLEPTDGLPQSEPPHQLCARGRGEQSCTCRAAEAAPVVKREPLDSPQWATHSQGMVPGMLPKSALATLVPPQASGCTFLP
probe-labelled cysteine peptide fold change (10 µM): 0.678
probe-labelled cysteine peptide fold change (50 µM): 0.583

ANKRD10_Q9NXR5_140_SGSLECISALVANGAHVDLR (UniProt Q9NXR5)
probe-labelled cysteine peptide fold change (10 µM): -0.314
probe-labelled cysteine peptide fold change (50 µM): -0.119

ARHGAP45_Q92619_528_SATISYYQMMHMQTAPLPVHFQMLCESSK (UniProt Q92619)
probe-labelled cysteine peptide fold change (10 µM): -0.132
probe-labelled cysteine peptide fold change (50 µM): -0.236

ARF6_P62330_90_HYYTGTQGLIFVVDCADRDRIDEAR (UniProt P62330)
probe-labelled cysteine peptide fold change (10 µM): -0.368
probe-labelled cysteine peptide fold change (50 µM): 0.0425

ARRB2_P32121_270_CPVAQLEQDDQVSPSSTFCK (UniProt P32121)
probe-labelled cysteine peptide fold change (10 µM): 0.677
probe-labelled cysteine peptide fold change (50 µM): 0.57

BIN2_Q9UBW5_205_IGCYVTIFQNISNLR (UniProt Q9UBW5)
probe-labelled cysteine peptide fold change (10 µM): 0.21
probe-labelled cysteine peptide fold change (50 µM): 0.194

ASMTL_O95671_274_AEAGEAGQATAEAECHR (UniProt O95671)
probe-labelled cysteine peptide fold change (10 µM): -0.103
probe-labelled cysteine peptide fold change (50 µM): -0.158

BCAT1_P54687_338_EMFGSGTACVVCPVSDILYK (UniProt P54687)
Sequence of UniProt P54687 (P54687 whole entry, looked up): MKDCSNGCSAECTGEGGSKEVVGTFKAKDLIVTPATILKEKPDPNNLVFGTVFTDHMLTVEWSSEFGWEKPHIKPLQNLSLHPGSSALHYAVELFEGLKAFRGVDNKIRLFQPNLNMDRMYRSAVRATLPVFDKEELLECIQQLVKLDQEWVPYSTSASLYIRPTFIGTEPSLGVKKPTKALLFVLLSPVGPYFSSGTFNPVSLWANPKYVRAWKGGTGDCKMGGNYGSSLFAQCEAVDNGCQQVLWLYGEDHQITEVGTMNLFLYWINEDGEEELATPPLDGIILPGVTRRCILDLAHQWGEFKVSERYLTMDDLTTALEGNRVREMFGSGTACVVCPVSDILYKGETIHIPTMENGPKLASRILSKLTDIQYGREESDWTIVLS
probe-labelled cysteine peptide fold change (10 µM): 0.15
probe-labelled cysteine peptide fold change (50 µM): 0.0428

ANTXR1_Q9H6X2_257_VLCSFK (UniProt Q9H6X2)
Sequence of UniProt Q9H6X2 (Q9H6X2 whole entry): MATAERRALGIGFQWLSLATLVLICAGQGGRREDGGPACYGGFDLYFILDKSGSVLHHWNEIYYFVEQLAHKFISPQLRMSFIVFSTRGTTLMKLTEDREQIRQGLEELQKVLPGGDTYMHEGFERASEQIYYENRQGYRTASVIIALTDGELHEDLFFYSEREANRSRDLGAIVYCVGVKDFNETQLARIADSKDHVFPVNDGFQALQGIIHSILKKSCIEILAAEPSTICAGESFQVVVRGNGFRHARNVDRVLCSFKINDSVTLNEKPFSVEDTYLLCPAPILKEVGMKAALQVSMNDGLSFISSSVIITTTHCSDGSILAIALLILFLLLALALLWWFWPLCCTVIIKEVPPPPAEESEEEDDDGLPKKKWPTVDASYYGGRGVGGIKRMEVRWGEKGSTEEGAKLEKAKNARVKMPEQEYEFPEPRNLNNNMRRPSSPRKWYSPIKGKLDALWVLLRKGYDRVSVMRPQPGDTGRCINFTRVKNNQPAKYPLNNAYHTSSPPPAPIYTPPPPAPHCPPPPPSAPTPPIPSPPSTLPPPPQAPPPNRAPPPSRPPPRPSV
probe-labelled cysteine peptide fold change (10 µM): 0.067
probe-labelled cysteine peptide fold change (50 µM): 0.257

ARID1A_O14497_2043_EEEQDQGVSCNK (UniProt O14497)
probe-labelled cysteine peptide fold change (10 µM): 0.662
probe-labelled cysteine peptide fold change (50 µM): 0.268

ALG11_Q2TAA5_72_NQMVIAFFHPYCNAGGGGER (UniProt Q2TAA5)
Sequence of UniProt Q2TAA5 (Q2TAA5 whole entry, looked up): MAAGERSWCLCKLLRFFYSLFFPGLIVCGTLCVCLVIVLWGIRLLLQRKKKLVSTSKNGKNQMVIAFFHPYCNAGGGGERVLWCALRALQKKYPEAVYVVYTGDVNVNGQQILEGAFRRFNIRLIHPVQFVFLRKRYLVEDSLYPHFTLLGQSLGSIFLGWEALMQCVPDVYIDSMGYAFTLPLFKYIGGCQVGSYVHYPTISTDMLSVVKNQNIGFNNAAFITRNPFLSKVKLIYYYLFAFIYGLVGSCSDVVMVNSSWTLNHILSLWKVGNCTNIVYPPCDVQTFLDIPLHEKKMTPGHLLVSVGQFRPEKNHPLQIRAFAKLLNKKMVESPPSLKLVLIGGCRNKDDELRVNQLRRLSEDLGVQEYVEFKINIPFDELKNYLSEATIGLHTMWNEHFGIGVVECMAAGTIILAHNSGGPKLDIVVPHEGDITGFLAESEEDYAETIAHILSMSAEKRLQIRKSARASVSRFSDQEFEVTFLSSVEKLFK
probe-labelled cysteine peptide fold change (10 µM): -0.0377
probe-labelled cysteine peptide fold change (50 µM): -0.618

AIP_O00170_78_LPVWETIVCTMR (UniProt O00170)
Sequence of UniProt O00170 (O00170 whole entry, looked up): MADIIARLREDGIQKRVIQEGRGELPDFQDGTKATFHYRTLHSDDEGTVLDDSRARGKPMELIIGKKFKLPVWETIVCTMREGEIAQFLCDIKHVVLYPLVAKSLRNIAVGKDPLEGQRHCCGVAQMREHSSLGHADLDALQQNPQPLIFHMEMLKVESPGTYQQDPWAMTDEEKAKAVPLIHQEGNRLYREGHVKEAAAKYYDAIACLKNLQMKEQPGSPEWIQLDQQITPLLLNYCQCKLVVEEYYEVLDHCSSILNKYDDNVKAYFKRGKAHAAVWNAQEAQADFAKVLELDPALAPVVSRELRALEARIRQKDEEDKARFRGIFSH
probe-labelled cysteine peptide fold change (10 µM): -0.126
probe-labelled cysteine peptide fold change (50 µM): 1.17

AKAP17A_Q02040_17_AAATIVHDTSEAVELCPAYGLYLK (UniProt Q02040)
probe-labelled cysteine peptide fold change (10 µM): 0.583
probe-labelled cysteine peptide fold change (50 µM): 0.399

ARSA_P15289_493_GEDPALQICCHPGCTPR (UniProt P15289)
Sequence of UniProt P15289 (P15289 whole entry): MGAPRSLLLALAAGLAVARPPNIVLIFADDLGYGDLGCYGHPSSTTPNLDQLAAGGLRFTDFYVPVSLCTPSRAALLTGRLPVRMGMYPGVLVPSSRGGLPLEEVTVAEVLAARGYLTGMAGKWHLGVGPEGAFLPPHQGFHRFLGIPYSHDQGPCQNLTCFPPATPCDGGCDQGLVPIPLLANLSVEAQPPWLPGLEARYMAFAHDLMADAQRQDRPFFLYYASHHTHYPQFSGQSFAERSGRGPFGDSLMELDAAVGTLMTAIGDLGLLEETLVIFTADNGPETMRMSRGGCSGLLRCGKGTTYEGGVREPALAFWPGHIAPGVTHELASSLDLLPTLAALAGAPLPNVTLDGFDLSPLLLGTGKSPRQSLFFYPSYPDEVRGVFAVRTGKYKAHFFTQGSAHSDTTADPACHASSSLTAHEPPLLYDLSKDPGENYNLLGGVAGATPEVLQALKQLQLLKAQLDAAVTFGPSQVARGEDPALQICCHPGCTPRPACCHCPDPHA
probe-labelled cysteine peptide fold change (10 µM): 0.139
probe-labelled cysteine peptide fold change (50 µM): 0.309

AMPD2_Q01433_107_SLPGPAPCLK (UniProt Q01433)
Sequence of UniProt Q01433 (Q01433 whole entry, looked up): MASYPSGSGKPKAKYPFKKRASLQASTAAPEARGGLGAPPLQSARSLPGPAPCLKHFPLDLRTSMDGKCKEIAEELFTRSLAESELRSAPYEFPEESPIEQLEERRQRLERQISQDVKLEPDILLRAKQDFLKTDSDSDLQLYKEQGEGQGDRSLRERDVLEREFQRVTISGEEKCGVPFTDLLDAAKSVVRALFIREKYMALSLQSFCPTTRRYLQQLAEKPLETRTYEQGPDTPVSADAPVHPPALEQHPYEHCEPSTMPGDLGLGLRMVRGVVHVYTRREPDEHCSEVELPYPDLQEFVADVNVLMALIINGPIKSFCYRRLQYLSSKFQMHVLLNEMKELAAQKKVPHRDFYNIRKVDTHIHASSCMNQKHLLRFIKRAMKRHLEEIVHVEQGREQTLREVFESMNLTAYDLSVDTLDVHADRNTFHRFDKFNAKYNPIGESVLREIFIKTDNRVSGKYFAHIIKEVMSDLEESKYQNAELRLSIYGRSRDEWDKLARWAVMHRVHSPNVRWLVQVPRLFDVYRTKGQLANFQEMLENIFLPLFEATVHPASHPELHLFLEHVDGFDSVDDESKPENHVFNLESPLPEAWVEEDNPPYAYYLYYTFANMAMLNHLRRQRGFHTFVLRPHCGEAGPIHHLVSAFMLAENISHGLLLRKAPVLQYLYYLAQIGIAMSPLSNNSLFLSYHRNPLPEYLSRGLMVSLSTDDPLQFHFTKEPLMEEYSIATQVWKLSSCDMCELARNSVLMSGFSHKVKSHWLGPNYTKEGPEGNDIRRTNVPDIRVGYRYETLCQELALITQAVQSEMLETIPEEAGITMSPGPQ
probe-labelled cysteine peptide fold change (10 µM): -0.11
probe-labelled cysteine peptide fold change (50 µM): -0.295

ATF6_P18850_321_ESACQSR<|>ATF6B_Q99941_340_ESACQSR (UniProt Q99941+P18850)
probe-labelled cysteine peptide fold change (10 µM): 0.753
probe-labelled cysteine peptide fold change (50 µM): 1.73

ASAP1_Q9ULH1_652_QTALGNTVLHYCSMYSKPECLK (UniProt Q9ULH1)
probe-labelled cysteine peptide fold change (10 µM): 0.0362
probe-labelled cysteine peptide fold change (50 µM): 0.157

AP2A1_O95782_492_TVFEALQAPACHENMVK (UniProt O95782)
probe-labelled cysteine peptide fold change (10 µM): 0.179
probe-labelled cysteine peptide fold change (50 µM): 0.0904

ARHGAP25_P42331_154_VAGTPCGVFGQR (UniProt P42331)
probe-labelled cysteine peptide fold change (10 µM): 0.0288
probe-labelled cysteine peptide fold change (50 µM): -0.103

ATP5S_Q99766_134_CHYIEDDCLLR (UniProt Q99766)
probe-labelled cysteine peptide fold change (10 µM): -0.0886
probe-labelled cysteine peptide fold change (50 µM): 0.0874

ATP6V1A_P38606_138_WDFTPCK (UniProt P38606)
probe-labelled cysteine peptide fold change (10 µM): -0.198
probe-labelled cysteine peptide fold change (50 µM): -0.819

ARPC1B_O15143_227_VAWVSHDSTVCLADADK (UniProt O15143)
probe-labelled cysteine peptide fold change (10 µM): 0.316
probe-labelled cysteine peptide fold change (50 µM): 0.0213

ANAPC11_Q9NYG5_76_WLHAQQVQQHCPMCR (UniProt Q9NYG5)
Sequence of UniProt Q9NYG5 (Q9NYG5 whole entry, looked up): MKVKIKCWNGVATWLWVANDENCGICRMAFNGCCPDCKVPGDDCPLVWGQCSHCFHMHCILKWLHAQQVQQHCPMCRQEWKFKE
probe-labelled cysteine peptide fold change (10 µM): -0.122
probe-labelled cysteine peptide fold change (50 µM): 0.153

AGPS_O00116_226_IVNLACK (UniProt O00116)
probe-labelled cysteine peptide fold change (10 µM): 0.221
probe-labelled cysteine peptide fold change (50 µM): 0.311

APOH_P02749_124_CTEEGK (UniProt P02749)
probe-labelled cysteine peptide fold change (10 µM): 0.632
probe-labelled cysteine peptide fold change (50 µM): 0.551

ARFGEF2_Q9Y6D5_76_YFLPFELACQSK<|>ARFGEF1_Q9Y6D6_88_YFLPFELACQSK (UniProt Q9Y6D6+Q9Y6D5)
probe-labelled cysteine peptide fold change (10 µM): -0.179
probe-labelled cysteine peptide fold change (50 µM): -0.147

AKAP8_O43823_392+395_IQFACSVCK (UniProt O43823)
probe-labelled cysteine peptide fold change (10 µM): -0.0142
probe-labelled cysteine peptide fold change (50 µM): 0.0345

APTX_Q7Z2E3_161_DAAQEAEAGTGLEPGSNSGQCSVPLK (UniProt Q7Z2E3)
probe-labelled cysteine peptide fold change (10 µM): 0.282
probe-labelled cysteine peptide fold change (50 µM): -0.342

ATP5F1A_P25705_244_KLYCIYVAIGQK (UniProt P25705)
probe-labelled cysteine peptide fold change (10 µM): -0.433
probe-labelled cysteine peptide fold change (50 µM): 0.0534
